# Rows were chosen to be rich in hits. Some 1.9% of all compounds tested hit in one or more screens of this group.
# PABP polyA inh: PABP-poly(A) binding inhibition | P11940 | PABP-poly(A) RNA binding, fluorescence polarization | inhibition, % at 35 µM | 290,000 compounds, 1% hits | AID 2014;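 also: calls also rest on retests at 20 µM and on dose response follow-up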
# PERK inhibitor: inhibitors of human PERK kinase; inhibition, % at 5.6 µM; AID 1416; 220,000 compounds, 0.17% hits; CHO PERK-DD fusion, SEAP luminescence translation reporter; Q9NZJ5;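 active = inhibition above the mean inhibition of all tested compounds plus 3 SD, set separately per screening campaign, cut at about 2.9% in these data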;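 also: PERK kinase domain activated by AP20187 dimerizer at 100 nM; 0% = DMSO with dimerizer and 100% = rapamycin at 8.4 µM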
# Target sequence (Q9NZJ5 whole entry, looked up, the tested form may be a part): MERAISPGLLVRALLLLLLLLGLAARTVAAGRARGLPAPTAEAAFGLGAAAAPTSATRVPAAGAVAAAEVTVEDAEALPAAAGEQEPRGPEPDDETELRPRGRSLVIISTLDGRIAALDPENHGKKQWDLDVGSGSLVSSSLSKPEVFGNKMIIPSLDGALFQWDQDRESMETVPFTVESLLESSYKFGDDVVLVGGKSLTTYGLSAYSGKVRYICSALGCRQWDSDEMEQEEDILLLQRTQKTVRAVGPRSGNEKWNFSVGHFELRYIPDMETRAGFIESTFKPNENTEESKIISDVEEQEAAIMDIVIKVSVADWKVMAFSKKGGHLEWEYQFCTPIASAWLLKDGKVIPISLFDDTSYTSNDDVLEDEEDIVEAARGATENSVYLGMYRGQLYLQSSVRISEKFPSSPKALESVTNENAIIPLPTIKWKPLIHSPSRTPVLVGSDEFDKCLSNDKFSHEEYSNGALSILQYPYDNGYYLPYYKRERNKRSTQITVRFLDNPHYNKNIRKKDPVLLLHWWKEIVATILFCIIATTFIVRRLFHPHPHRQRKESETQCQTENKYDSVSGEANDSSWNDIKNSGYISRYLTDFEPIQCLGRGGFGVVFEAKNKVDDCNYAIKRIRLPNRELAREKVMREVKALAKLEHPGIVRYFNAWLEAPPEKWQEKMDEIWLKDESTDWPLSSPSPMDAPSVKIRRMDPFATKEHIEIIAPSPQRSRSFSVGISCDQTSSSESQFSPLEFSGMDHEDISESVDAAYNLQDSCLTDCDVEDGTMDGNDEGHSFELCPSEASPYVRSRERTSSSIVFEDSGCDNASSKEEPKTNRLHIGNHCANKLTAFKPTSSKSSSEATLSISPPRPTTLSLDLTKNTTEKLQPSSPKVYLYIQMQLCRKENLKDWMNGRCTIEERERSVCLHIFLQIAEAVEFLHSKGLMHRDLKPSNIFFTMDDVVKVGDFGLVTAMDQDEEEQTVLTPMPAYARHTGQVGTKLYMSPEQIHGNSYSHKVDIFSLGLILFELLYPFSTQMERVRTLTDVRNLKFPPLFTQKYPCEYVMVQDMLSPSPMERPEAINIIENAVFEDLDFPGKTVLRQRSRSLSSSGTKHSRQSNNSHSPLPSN
# PABP1 MLLE inh: blocks PAM2 peptide binding to the PABP1 MLLE domain | P11940 | GST-MLLE / FITC-PAM2 fluorescence polarization | inhibition, % at 20 µM | 360,000 compounds, 0.36% hits | AID 588489; in the data active = inhibition above about 35%, passing the limit was not always enough;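 also: plate controls were DMSO wells with GST-MLLE for no effect and wells lacking GST-MLLE protein for full effect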
# eIF4H inh: inhibitors of RNA binding by human eIF4H. eIF4H fluorescence polarization binding assay. inhibition, % at 35 µM. Q15056. 290,000 compounds, 0.94% hits;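 also: calls also rest on retests at 20 µM and on dose response follow-up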
# GRK2 inh: inhibitors of human GRK2 displacing RNA aptamer; P25098; bead flow cytometry, FAM-aptamer displacement from GRK2; inhibition of aptamer binding, % at 10 µM; 330,000 compounds, 0.59% hits;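 active = inhibition of aptamer binding above 40%, roughly 3 SD of noise, on plates passing a quality check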;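 also: median bead fluorescence of bound FAM aptamer so fluorescent compounds give negative values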
# GRK2 CP1: confirmation of human GRK2 inhibitors displacing RNA aptamer; aptamer displacement, % at 10 µM; bead-bound GRK2, FAM-aptamer displacement, flow cytometry; 2,000 compounds, 4% hits; shares compounds with GRK2 inh;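 active = aptamer displacement above 40%, near three times the noise of non-fluorescent compounds, on plates passing quality checks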;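 also: negative values mostly reflect intrinsic compound fluorescence rather than true enhancement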
# Aptamer quench: counter-screen for GRK2 aptamer inhibitors: fluorescent aptamer quenchers. 110 tested, under 10 active. AID 504521. shares compounds with GRK2 inh. fluorescence change (kMESF span), kMESF (test concentration not listed). Fluorescent RNA aptamer beads, quenching, flow cytometry; stronger effect = higher value;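 active = compounds whose bead fluorescence drops by more than 37 kMESF across the dose range, marking them as dye quenchers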
# Aptamer quench SP: counter-screen for GRK2 aptamer inhibitors: fluorescent aptamer quenchers; 2,000 tested, under 10 active; shares compounds with GRK2 inh; fluorescence response (% of DMSO), % at 10 µM; Carboxyfluorescein RNA aptamer on beads, flow cytometry quenching; stronger effect = lower value;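 active = compounds that quench the bead-bound fluorescent RNA probe, cutting fluorescence to under half of the solvent control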;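 also: counterscreen run without GRK2 so only probe quenching by compound is measured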
# GRK2 CP2: human GRK2 inhibition confirmation, cherry pick 2; shares compounds with GRK2 inh; bead-bound GRK2, FAM-aptamer displacement, flow cytometry; inhibition of aptamer binding, % at 10 µM; 360 tested, under 10 active; AID 504782;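 active = inhibition of aptamer binding above 40%, about triple the noise seen with nonglowing compounds, on plates passing quality control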;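 also: negative values mostly come from compounds that fluoresce themselves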
# Aptamer quench3: aptamer fluorescence quenching in GRK2 counter-screen dose response. shares compounds with GRK2 inh. Streptavidin beads, FAM-RNA aptamer fluorescence quenching, flow cytometry. change in fluorescence (kMESF span), kMESF (no concentration beside the values). 25 tested, under 10 active. AID 504819;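 active = compounds quenching the bead-bound labeled aptamer, with fluorescence dropping by more than 37 kMESF over the dose range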
# FAM quench SP: counter-screen for GRK2 binding hits: quenchers of fluorescent RNA aptamer. shares compounds with GRK2 inh. 360 tested, under 10 active. fluorescence response vs DMSO, % at 10 µM. AID 588494. carboxyfluorescein RNA aptamer beads, flow cytometry quenching; stronger effect = lower value;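 active = response vs DMSO under 50%, meaning signal dropped by over half, treated as fluorescence quencher; inconclusive = no clear call, values can overlap the other calls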;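 also: labelled aptamer on streptavidin beads without GRK2 as a quench counter-screen; 100% = bead fluorescence of DMSO wells and lower means quenching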
# FAM quench PS1: counter-screen for GRK2 aptamer binding inhibitors: aptamer fluorescence quenching; shares compounds with GRK2 inh; Bead-bound FAM RNA aptamer fluorescence quenching, flow cytometry; stronger effect = lower value; fluorescence ratio to DMSO, % at 11.1 µM; 35 tested, under 10 active; AID 588496;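 active = compounds that dim the fluorescent label, raw bead signal shifting by over 33 units between lowest and highest dose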
# Numbers without * were called inactive; u = inconclusive; x = no result shown. Unless noted, no rule for the calls is given here.
SMILES,PABP polyA inh,PERK inhibitor,PABP1 MLLE inh,eIF4H inh,GRK2 inh,GRK2 CP1,Aptamer quench SP,others
O=C(Cn1nnc(-c2cccs2)n1)Nc1ccccc1C(F)(F)F,7,0,9,-8,0,x,x,
N/C(=N\OC(=O)c1cc(Cl)ccc1Cl)c1ccccn1,8,0,-4,10,100*,-2,102,
C[C@H]1CN=C(N(C)C)N1CCC1CCCCC1,x,x,-3,x,3,x,x,
CN(CCO)S(=O)(=O)c1ccc2c(c1)C(=NN)c1cc(S(=O)(=O)N(C)CCO)ccc1-2,10,x,-13,-6,0,x,x,
NC(=O)c1ccsc1NC(=O)CS(=O)(=O)c1ccc(F)cc1,x,x,1,x,0,x,x,GRK2 CP2=9;FAM quench SP=100
Cc1ccc(N2C(=O)N(CC(=O)Nc3ccc(F)c(F)c3)C(=O)C2C)cc1 (stereo not drawn),x,x,-3,x,100*,3,98,
COc1ccccc1C(=O)Nc1c2c(nn1-c1ccc([N+](=O)[O-])cc1)CS(=O)(=O)C2,2,x,-9,-20,0,x,x,
COc1ccc(CCNC(=O)C(=O)NCC2OCCN2S(=O)(=O)c2cc(F)ccc2F)cc1OC (stereo not drawn),-4,x,-18,8,78*,-3,99,
CC1(C(=O)Nc2ccccc2Br)CCN1C(=O)Cc1ccccc1Cl (stereo not drawn),x,x,0,x,x,x,x,
CC(C)[C@H](NS(=O)(=O)c1cccc(Cl)c1)C(=O)OCC(=O)NC(=O)CN1CCCC1=O,x,x,0,x,45*,39,100,
O=C(NCc1ccc2c(c1)OCO2)c1ccc(CSCc2ccc(Cl)cc2)o1,-2,1,-5,4,51*,x,x,GRK2 CP2=-22;FAM quench SP=105
NS(=O)(=O)c1ccc(CCNC(=O)CCS(=O)(=O)c2ccc(Br)cc2)cc1,32,x,3,90*,87*,x,x,GRK2 CP2=74*;Aptamer quench3=2.7;FAM quench SP=101;FAM quench PS1=101
COc1ccc(N(C)C(=O)CCS(=O)(=O)c2cccc3nonc23)c(OC)c1,13,-1,-8,1,0,x,x,GRK2 CP2=-21;FAM quench SP=101
CCc1sc(C(=O)Nc2nccs2)cc1C,-6,x,1,-6,30,0,97,
O=C1NC2=C(C(=O)CCC2)C(c2ccccc2)N1 (stereo not drawn),7,x,-11,-4,1,x,x,
CN(Cc1ccccc1)C1(CNC(=O)CCC(F)(F)F)Cc2ccccc2C1,-11,x,-5,-8,0,x,x,
COc1ccccc1C#CC1=CC(=O)C[C@H](c2ccc(F)cc2)C1,x,x,-11,x,x,x,x,
Nc1nnc2cc(F)ccc2n1,x,x,0,x,x,x,x,
Cc1ccc(C(=O)Nc2cccc(C(=O)NCc3ccco3)c2)cc1,-7,-1,2,-8,0,34,103,Aptamer quench=6.2
C#CCOCCOCCOCCNc1nc(N2CCN(C(=O)CCCCCCCCCCNC(=O)[C@@H]([C@H](C)O)n3cc(C)nn3)CC2)nc(N2CCN(C(=O)CCCCCCCCCCNC(=O)[C@@H]([C@H](C)O)n3cc(C)nn3)CC2)n1,x,x,-1,x,52*,5,102,
CC(=O)C[C@H]1c2cc(C(F)(F)F)ccc2S(=O)(=O)N1C1CCCC1,x,x,-1,x,46*,-1,102,
Cc1ccccc1NC(=O)CCCCCN1C(=O)[C@@H]2Cc3ccccc3CN2C1=O,-10,x,-2,-21,2,x,x,
CCN(CC)C(=O)COc1c(-c2ccco2)oc2ccccc2c1=O,-8,x,-6,18,2,x,x,

# Assay outcomes from PubChem BioAssay.
